ST2 IL33 inh = inhibitors of human ST2 (IL1RL1) binding to IL-33, primary screen, biochemical, AlphaLISA; Interleukin-1 receptor-like 1 (Homo sapiens), Q01638; AlphaLISA ST2-Fc/biotin-IL-33 interaction, 1 h; inhibition, % for hits at 17 µM; 78,000 compounds, 2.3% hits; in the data active means inhibition above about 30%
Target sequence (Q01638 whole entry, looked up): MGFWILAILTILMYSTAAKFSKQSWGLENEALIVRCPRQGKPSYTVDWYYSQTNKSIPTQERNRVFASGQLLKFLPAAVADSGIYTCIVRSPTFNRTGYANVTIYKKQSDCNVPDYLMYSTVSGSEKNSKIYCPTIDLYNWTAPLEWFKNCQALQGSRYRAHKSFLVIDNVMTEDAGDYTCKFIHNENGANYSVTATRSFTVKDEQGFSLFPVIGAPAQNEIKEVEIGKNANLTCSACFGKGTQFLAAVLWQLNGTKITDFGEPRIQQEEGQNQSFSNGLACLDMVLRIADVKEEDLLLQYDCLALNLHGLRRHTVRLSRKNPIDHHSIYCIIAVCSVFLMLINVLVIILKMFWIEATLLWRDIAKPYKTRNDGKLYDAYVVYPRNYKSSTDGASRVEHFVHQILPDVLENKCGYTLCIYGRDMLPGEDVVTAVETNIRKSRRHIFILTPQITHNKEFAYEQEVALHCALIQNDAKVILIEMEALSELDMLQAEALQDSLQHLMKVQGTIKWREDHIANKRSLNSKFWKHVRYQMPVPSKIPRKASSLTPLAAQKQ
* marks the source's active call; other numbers are inactive results; i = inactive. Many of the other results were omitted from the sample, so hits are more common in it than they were.

SMILES	ST2 IL33 inh
Cn1c(=NC(=O)c2ccc(S(=O)(=O)N3CCCC3)cc2)sc2ccccc21	i
COc1ccc2nc(NC(=O)CSc3cc(=O)n(C)c4ccccc34)sc2c1	i
OCCn1c(-c2ccc(I)cc2)csc1=Nc1ccccc1	42.0%*
COc1ccc(CNc2ccccc2[N+](=O)[O-])cc1	38.0%*
COc1ccc(Nc2cc(C)nc(Nc3ccc(NC(=O)c4ccc(OC)cc4)cc3)n2)cc1	32.0%*
CCOC(=O)c1c(NC(=O)COc2ccc(Cl)cc2)sc2c1CC(C)CC2 (stereo not given)	i
O=C(CC(c1ccccc1)c1ccccc1)NCC1OCCc2ccccc21 (stereo not given)	i
Cc1nc2c(c(NCC3(N4CCOCC4)CCCCCC3)n1)CCNC2	i
N#Cc1cc2c(=O)n3ccccc3nc2n(CCc2ccccc2)c1=N	i
CC(C)OCCCNC(=O)CN1C(=O)/C(=C\c2ccc(C(F)(F)F)cc2)Sc2ccccc21	i
O=C1CCCC2=C1C(c1ccc(Cl)cc1)C1=C(N2)c2ccccc2C1=O (stereo not given)	i
CCOC(=O)N1CCN(C2CCCN(C(=O)c3cc(C)nc(C)n3)C2)CC1 (stereo not given)	i
CCC(Sc1nc2c(cc1C#N)CCCCC2)C(=O)Nc1cc(C)on1 (stereo not given)	30.0%*
CCCC(=O)NCCc1nc2ccccc2n1CC	i
CCOC(=O)N1CCN(C(=O)COc2ccc(C(C)C)cc2)CC1	i
COCC1(C(=O)N2CCCN(CC3CC3)C(C(C)C)C2)CCC1 (stereo not given)	i
Cc1cccc(C)c1NCc1c(F)cccc1F	i
Cc1nnc(SCC(=O)Nc2ccccc2Br)s1	i
CCn1c(CCNC(C)=O)nc2ccccc21	i
N#CC1=C(N)n2c(s/c(=C\c3ccco3)c2=O)=C(C#N)C1c1ccco1 (stereo not given)	37.0%*
CC(=O)Nc1cccc(OCc2cc(=O)n3cc(Cl)ccc3n2)c1	i
CCCOCCOC(=O)C1=C(C)NC2=C(C(=O)C(C(=O)OC)C(C)C2)C1c1ccccc1F (stereo not given)	i
COc1ccc(OCc2nc(C#N)c(N3CCCC3)o2)cc1	49.0%*
CCOC(=O)c1c(C)oc2ccc(OCc3ccccc3Cl)cc12	i
O=C(Nc1ccc(I)cc1Cl)c1ccc(-c2ccccc2[N+](=O)[O-])o1	i
SMILES	ST2 IL33 inh
CC(=O)NCCNc1ncc(F)c(N2CCOCC2)n1	i
Cc1[nH]c2c(C(=O)N3CCC4(CC3)C(=O)NCCN4C)cccc2c1C	i
COc1ccc(CCNC(=O)CC(c2ccccc2)c2ccccc2)cc1OC	i
Cc1cc(C=Nc2ccc(-c3nc4ccccc4o3)c(O)c2)c(O)c([N+](=O)[O-])c1	30.0%*
CCOc1ccccc1N1COc2ccc3ccccc3c2C1	i
COc1ccccc1-c1ncnn1-c1sc2c(c1C#N)CCCCC2	48.0%*
C=CCN(Cc1ccccc1OCC)C(=O)c1nc2c(C)cccn2c1F	i
Clc1ccccc1OCCCCN1CCNCC1	i
O=[N+]([O-])c1cccc(/C=C/c2ccccn2)c1	37.0%*
CC(=O)Nc1ccccc1NC(=O)CCC1CCCCC1	i
CC(=O)c1ccc(OC(=O)N2CCCCC2)cc1	i
COc1ccc(CN2C[C@H](O)C[C@H]2c2nc(Cc3ccc(F)cc3Cl)no2)c2ccccc12	i
CC(C)C(C(=O)O)N1C(=O)c2ccc(C(=O)O)cc2C1=O (stereo not given)	i
Clc1ccc(-c2nnc3n2N=C(c2cccs2)CS3)c(Cl)c1	i
CC(C)c1ccc(CN2CCOCC2)cc1	i
Cc1cc(NC(=O)C(NC(=O)C2CCCCC2)C(C)C)ccc1Br (stereo not given)	i
O=c1oc2ccccc2n1CCCOc1ccc(Cl)cc1	i
CC(=O)N1CCCN(CC[C@H]2CN(C(=O)NC(C)C)CC[C@H]2CC(=O)O)CC1	i
CC(=O)N[C@H]1CC[C@]2(C)CC[C@@H]([C@H](C)C(=O)NCCN3CCCC3)[C@H](O)[C@H]2[C@@H]1C	i
Cn1c(C(=O)Nc2cccc(Cl)c2)cc2c(=O)n3ccccc3nc21	i
COC(=O)C1=C(NC(=O)c2ccc(C(C)(C)C)cc2)CCS1	53.0%*
COc1ccc(Nc2cc(C)nc(Nc3ccc(NC(=O)CCC4CCCC4)cc3)n2)cc1	30.0%*
C=CCSc1nnc2c(n1)OC(c1ccc(Br)o1)N(C(C)=O)c1ccccc1-2 (stereo not given)	i
O=C1NCCc2c1sc1ccc(C(=O)N3CC[C@H](CO)[C@H](O)C3)cc21	i
CC(C)(C)c1ccc(C(=O)Nc2ccc3c(c2)OCO3)cc1	i
SMILES	ST2 IL33 inh
Cc1cccn2c(=O)c3cc(C(=O)NCC(C)C)n(C)c3nc12	i
COc1ccc(CN2C[C@H](O)C[C@H]2c2nc(CS(=O)(=O)c3ccc(C)cc3)no2)cc1	i
CCOc1ccc(C(=O)Nc2cc(-c3nc4ncccc4o3)ccc2C)cc1	i
CCO[C@H]1[C@H](NC(=O)CC)c2ccccc2C12CCN(C(=O)c1cc3ccccc3oc1=O)CC2	i
COC(=O)C(C)Oc1ccc2c(C)cc(=O)oc2c1 (stereo not given)	i
CN(CC(=O)Nc1ccc(C(=O)O)cc1)S(=O)(=O)c1ccccc1	i
COc1ccc2cc3cc(C(=O)NCC4CCCO4)oc3nc2c1 (stereo not given)	i
Cc1ccc(C2=N/C(=C\c3ccco3)C(=O)O2)cc1[N+](=O)[O-]	i
O=C(N[C@H]1C[C@H]2C(=O)NC[C@@H](CCC(=O)N3CCN(c4ccccc4)CC3)N2C1)C1CC1	i
CC(C)(C)NC(=O)NCCc1nc2cccnc2n1Cc1ccccc1	i
Cc1ccc(-c2[nH]nc3c2C(c2ccccc2F)C(C#N)=C(N)O3)cc1 (stereo not given)	i
O=[N+]([O-])c1cc(N=Cc2nc(-c3ccccc3F)oc2O)ccc1Cl	i
COc1cc(C=O)ccc1OC(=O)N1CCOCC1	i
O=C(Nc1ccccc1F)c1cc2c(=O)oc3ccccc3c2s1	i
Cc1ccccc1NC1=C(N)C(=O)c2ccccc2C1=O	87.0%*
CC(=O)N1CCn2nc(C(=O)N(Cc3c(F)cccc3Cl)C3CC3)cc2C1	i
Cn1c(=O)c2nc(-c3ccccc3Cl)oc2c2ccccc21	i
Clc1ccc(CN2CCc3ccccc3C2)cc1Cl	i
COc1ccc(-c2csc(=Nc3ccccc3)n2CCO)cc1F	48.0%*
COc1ccc(C2SCCN2S(=O)(=O)c2cccc(C(F)(F)F)c2)cc1[N+](=O)[O-] (stereo not given)	i
CCCCCN=Cc1sc2ccc(OCC)cc2c1O	33.0%*
Cc1cccc(NC(=O)c2cc3c([nH]c4ccccc43)c(C)n2)c1C	i
C=CCOc1ccc(/C=C2\SC(=O)N(CC(=O)N3CCOCC3)C2=O)cc1OC	40.0%*
COc1ccc(NCN2C(=O)c3ccccc3C2=O)c(OC)c1	i
c1ccc(OCCCn2ccnc2)cc1	i
c1ccc(C2(CNc3ccccn3)CCCC2)cc1	i
O=S(=O)(Nc1cccc(Cl)c1)c1ccc(Br)s1	i

Screening data as filed in PubChem.
